Measured values: PubChem BioAssay (NCI)
This is part of a sample that, as a whole, favours compounds with a hit. Of some 79,000 tested, about 15% had one in any assay. A number with no mark means an inactive call. Calls of active or inactive are those of the source. Rule as the data show it: active = growth inhibition above about 70%; inactive = the rest.

What was measured:
[1] = NCI Yeast Anticancer Drug Screen. Data for the rad50 strain (AID 155);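 also: 0% = growth of vehicle-only cultures of the same strain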; conditions: S. cerevisiae rad50 strain growth inhibition; at 50.0 µM; active compounds read high
Summary of the method: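 Compounds were tested on a yeast strain with an engineered DNA damage repair alteration; the reported value is growth inhibition normalised to vehicle treatment.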

[2] = NCI Yeast Anticancer Drug Screen. Data for the mec2-1 strain (AID 157); conditions: S. cerevisiae mec2-1 strain, at 50.0 µM, active compounds read high
Summary of the method: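 Growth inhibition is read against vehicle-treated controls after compound exposure of the mec2-1 yeast strain, which is defective in DNA damage repair or cell cycle control.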

[3] = NCI Yeast Anticancer Drug Screen. Data for the sgs1 mgt1 strain (AID 161);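 also: 0% = growth of cultures given vehicle only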; conditions: S. cerevisiae sgs1 mgt1 strain, at 50.0 µM, active compounds read high
Summary of the method: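 Growth of a repair-deficient yeast mutant was monitored after compound treatment and expressed as inhibition relative to vehicle-treated cultures.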

[4] = NCI Yeast Anticancer Drug Screen. Data for the cln2 rad14 strain (AID 165);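 also: 0% = growth equal to vehicle treated cultures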; conditions: S. cerevisiae cln2 rad14 strain, at 50.0 µM, active compounds read high
Summary of the method: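 Growth inhibition, relative to vehicle-treated controls, is the read-out. The test organism is a yeast strain with defined genetic alterations, cln2 rad14.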

[5] = NCI Yeast Anticancer Drug Screen. Data for the bub3 strain (AID 167); conditions: S. cerevisiae bub3 mutant strain, at 50.0 µM, active compounds read high
Summary of the method: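 Growth of a checkpoint-deficient yeast mutant is measured after compound exposure. Values represent inhibition relative to vehicle.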

[6] = NCI Yeast Anticancer Drug Screen. Data for the mlh1 rad18 strain (AID 175); conditions: S. cerevisiae mlh1 rad18 strain growth inhibition; at 50.0 µM; active compounds read high
Summary of the method: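 Cells of a genetically altered yeast strain, deficient in DNA damage repair, were treated with compound. Their growth was then compared with that of vehicle-treated cultures to give inhibition.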

| SMILES | growth inhibition [1] | growth inhibition [2] | growth inhibition [3] | growth inhibition [4] | growth inhibition [5] | growth inhibition [6] |
| --- | --- | --- | --- | --- | --- | --- |
| COC(=O)c1cc([O-])c2sc(C)c(C)[n+]2n1 | 4.25% | 19.6% | 25.7% | 35.6% | -4.05% | 2.55% |
| CN(Cc1cnc2nc(N)nc(N)c2n1)c1ccc(C(=O)NC(CCC(=O)NC(CCC(=O)O)C(=O)O)C(=O)O)cc1 (stereo unspecified) | 34.7% | 20.6% | 32.8% | 13.5% | 33.5% | 36.2% |
| CCCCOCCOC(=O)Nc1cccc(Cl)c1 | 35% | 30.7% | 51.1% | -11.6% | -0.3% | 2.15% |
| OC1CCC(C2C3CCCCC3C3CCCCC3C2C2CCC(O)CC2)CC1 (stereo unspecified) | 94.7% (active) | 98.5% (active) | 92.5% (active) | 97.9% (active) | 97.2% (active) | 96.8% (active) |
| NCCNCCCNC(=O)c1cc(-c2ccccc2)nc2ccccc12 | -18.8% | -6.35% | -1.7% | -11.9% | 14.9% | -3.95% |
| CCOC(=O)C1=C(C(=O)C(C)(C)C)C(c2ccc([N+](=O)[O-])cc2)C(C(=O)C(C)(C)C)=C(C(=O)OCC)N1 | 31.1% | 21.4% | 9.4% | 27.4% | 6.2% | 14.3% |
| O=S1c2ccccc2N=C(c2ccc3ccccc3c2)CC1C1=CC=CCC1 (stereo unspecified) | -27.4% | -33.1% | -3.1% | -2.65% | 3.85% | -11.8% |
| Cc1ccc(S(=O)(=O)NN=C2CC3C4CCC5C4CC3C25)cc1 (stereo unspecified) | 21.9% | -4.5% | 15.9% | 12% | -13.5% | 7.1% |
| CCSCC(C)C(=O)OC (stereo unspecified) | -26.6% | -0.4% | -14.3% | 23.6% | 2.85% | -40.3% |
| CCC1(C#N)N=C(c2ccccc2)c2ccccc2N1C(=O)OC (stereo unspecified) | 5.7% | -1.9% | 17.8% | -28.9% | -35.5% | 18.1% |
| N=c1sc(N2CCOCC2)nn1CC(=O)c1ccccc1 | 3.25% | -20.9% | -18.2% | 4.35% | -17.1% | 15.1% |
| CC(=O)/C(=C\c1ccc(/C=C(\C(C)=O)C(=O)CCN(C)C)cc1)C(=O)CCN(C)C | 38.6% | 58.5% | 7.05% | 5% | 5.65% | -19.6% |
| CC(=O)CC(=O)NCCCN1CCCCC1 | -28.7% | -52.1% | -30.4% | -5.1% | -34.4% | -33.4% |
| CCc1ccccc1NC(=O)C1=C(C)NC(C)=C(C(=O)Nc2ccccc2CC)C1c1cccc([N+](=O)[O-])c1 | -0.95% | 52% | 24.2% | 17.9% | 36.5% | 20.5% |
| O=P(O)(O)c1ccc(Cl)cc1 | -1.8% | -1.3% | -1.65% | 8.7% | 8.55% | -9.4% |
| CC(C)NC(=O)OCc1c(COC(=O)NC(C)C)c2cccn2c2c1cnn2-c1ccccc1 | -0.9% | 0.6% | -11.2% | -3.7% | 0.15% | 18.3% |
| O=C(O)c1ccccc1SC(Sc1ccccc1C(=O)O)c1ccccc1 | -11.8% | -10.7% | -2.35% | -7.85% | 12.1% | 10.6% |
| c1ccc(CC2CCCC(Cc3ccccc3)N2)cc1 (stereo unspecified) | -1.25% | -16.4% | -5.55% | -49.3% | 16.1% | 5.1% |

| SMILES | growth inhibition [1] | growth inhibition [2] | growth inhibition [3] | growth inhibition [4] | growth inhibition [5] | growth inhibition [6] |
| --- | --- | --- | --- | --- | --- | --- |
| O=C(Nc1cccc(Cl)c1)OCc1ccccn1 | 37.6% | 8.15% | 6.9% | -21.5% | -0.95% | 22.1% |
| Clc1cc(/C=C/c2ccccc2)c2ccccc2n1 | 25.9% | -0.05% | 12.6% | -7.5% | -4.65% | 22.3% |
| COC(C)CCOC(=O)COc1ccccc1 (stereo unspecified) | 17.8% | -10% | 8.35% | -11.3% | 13.8% | 8.3% |
| CCN(CC)CCn1ncc2ccc3c(c(=O)c4cccnc4n3CCN(CC)CC)c21 | 9% | 16.8% | 13.2% | 27.8% | 11.6% | 10.9% |
| CCCCOC(C)OCCCC | 9.3% | -6.35% | -3.4% | 5.2% | 5.65% | -17% |
| CC(C)(C)C1=CC(=O)CCC1 | -37.6% | -31.2% | -16.4% | -8.1% | -26.9% | 5.65% |
| CCOC(=O)C(C(=O)OCC)=C(N)C(Cl)(Cl)Cl | 0.2% | -1.6% | -9.9% | 14.8% | 11.7% | -1.9% |
| Cc1cccc(NC(=O)COc2c(C)cc(Cl)cc2Cl)c1 | 23.8% | 15.5% | 38.2% | 0.45% | 38% | 14.8% |
| O=C(O)CNc1ccc([N+](=O)[O-])cc1C(=O)O | -1.25% | -1% | 2.75% | 7.4% | -6.7% | -5.95% |
| O=C1OC(/C=C/c2ccccc2)=NC/1=C\c1ccccc1O | 16.1% | 8.6% | 20% | 23.4% | 0.7% | 6.6% |
| O=C(O)C1C(C(=O)O)C1c1ncnc2nc[nH]c12 (stereo unspecified) | -0.95% | -13.7% | -4.95% | -26.8% | -17.8% | 7.4% |
| Cc1ccc(C(C)C)cc1OCCOCCCl | -2.25% | 12.8% | -4.85% | -148% | -1% | 10.8% |
| COC(=O)c1cccc(C(=O)CC(=O)c2ccccc2)c1 | 18.6% | 12.7% | 8.1% | 12.3% | 11.2% | 11.6% |
| O=C(O)Cc1ccc2ccccc2c1Br | -8.5% | 13.1% | 1.8% | 22.8% | -8.6% | 14.3% |
| NC(=O)C(O)(c1ccc(Br)cc1)C(Cl)Cl (stereo unspecified) | 4.65% | 3.05% | -5.55% | 9.05% | 11.6% | 5.95% |
| CC(=O)NNc1nc(C)c(C(=O)NNC(=O)C(=O)Nc2c(Cl)cc([N+](=O)[O-])cc2Cl)s1 | 41.2% | 22.9% | 45.7% | 29% | 42.7% | 18.9% |
| CC(=O)Nc1ccc(N=Nc2cccc(C)c2)cc1C | -1.6% | -1.6% | 10.1% | -13.1% | 2.4% | -7.2% |
| CC(C)OC(CCCl)c1ccc(Cl)cc1 (stereo unspecified) | -7% | -9.2% | -22.1% | 7.2% | -37.6% | -2.25% |
